# Screening results as filed in PubChem BioAssay.
# NPSR antagonist: blocks cAMP signaling of the human neuropeptide S receptor. Q6W5P4. CHO-NPSR cells, cAMP TR-FRET, antagonist mode. Potency, µM (doses to about 38.3 µM), inactives show top-dose activity change, negative = inhibition, actives largely listed as inhibitors. 220,000 tested, 1% active; further: nearly all actives have a fitted effect of over 50% in size
# Target sequence (Q6W5P4 whole entry, looked up): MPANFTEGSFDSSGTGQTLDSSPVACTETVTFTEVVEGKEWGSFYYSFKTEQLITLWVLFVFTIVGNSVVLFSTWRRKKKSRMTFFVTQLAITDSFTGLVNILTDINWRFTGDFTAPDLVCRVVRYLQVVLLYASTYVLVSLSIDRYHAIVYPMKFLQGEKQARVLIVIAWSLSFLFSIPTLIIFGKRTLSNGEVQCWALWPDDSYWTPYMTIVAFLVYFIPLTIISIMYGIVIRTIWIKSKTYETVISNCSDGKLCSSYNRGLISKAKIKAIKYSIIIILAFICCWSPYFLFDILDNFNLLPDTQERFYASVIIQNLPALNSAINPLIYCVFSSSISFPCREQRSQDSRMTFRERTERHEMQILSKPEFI
# Tau fluor counter: counter-screen for tau fibril formation inhibitors | tau K18 P301L Alexa594 fluorescence, heparin fibrillization | Potency, µM (top dose mostly 57.7 µM), for inactives: at the highest dose activity change, negative = decrease | 280,000 tested, 0.93% active | AID 1463; further: nearly all actives have a fitted effect of over 55% in size
#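 Human K18 P301L tau (15 uM unlabeled plus 0.24 uM Alexa 594-labeled, final) in 100 mM sodium acetate pH 7 was mixed with compound and 20 uM heparin and incubated 6 hr at 37 C.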
# Tau ThT inhib: inhibitors of human tau fibril formation, thioflavin T binding; 270,000 tested, 2.1% active; Potency, µM (series often up to 57.4 µM), for the others: top-dose activity, negative = inhibition, actives largely listed as inhibitors; recombinant tau K18 P301L, heparin-induced fibrillization, ThT fluorescence; AID 1460; P10636; further: nearly all actives have a fitted effect of over 55% in size
#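 Using a mix of unlabeled (15 uM) and Alexa 594-labeled (0.24 uM) tau K18 P301L, heparin-triggered fibrillization over 6 hr at 37 C was scored by ThT fluorescence.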
# Tau fibril FP: blocks human tau fibril formation measured by polarization; P10636; K18 P301L tau heparin fibrillization, Alexa594 FP, 6 h; Potency, µM (titrated, usually from 57.7 µM), for inactives: at the top dose activity, negative = inhibition, most hits filed as inhibitors; 280,000 tested, 0.39% active; AID 1468; further: nearly all actives have a fitted effect of over 55% in size
#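 Heparin (20 uM) drove fibril formation of recombinant tau K18 P301L, 15 uM unlabeled with 0.24 uM Alexa 594 label, for 6 hr at 37 C in 100 mM sodium acetate pH 7. Fluorescence polarization (555/632 nm) read 1 hr after 30 uM ThT.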
# ALDH1A1 block: ALDH1A1 (human) enzyme inhibition | 220,000 tested, 7.3% active | Potency, µM (titrated, usually from 75.3 µM), for the others: at the highest dose activity, negative = inhibition, hits mostly inhibitors | Purified ALDH1A1, NADH fluorescence, propionaldehyde substrate | P00352; active means well fitted inhibition curve with a large enough effect, not every such curve was filed as active; inconclusive means small, poorly fitted or top-dose-only effect, or another doubt; inactive means no such curve, though single readings can be large or run the other way;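 further: plate controls were no enzyme wells and a reference inhibitor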
# HPGD inh: blocks human HPGD enzyme activity; 150,000 tested, 4.3% active; purified HPGD, NADH fluorescence kinetic, PGE2 substrate; P15428; Potency, µM, for the others: at the top dose activity change, negative = inhibition, most hits filed as inhibitors; AID 894; active means well fitted inhibition curve with a large enough effect, not every such curve was filed as active; inconclusive means small, poorly fitted or top-dose-only effect, or another doubt; inactive means no such curve, though single readings can be large or run the other way
# Target sequence (P15428 whole entry, looked up): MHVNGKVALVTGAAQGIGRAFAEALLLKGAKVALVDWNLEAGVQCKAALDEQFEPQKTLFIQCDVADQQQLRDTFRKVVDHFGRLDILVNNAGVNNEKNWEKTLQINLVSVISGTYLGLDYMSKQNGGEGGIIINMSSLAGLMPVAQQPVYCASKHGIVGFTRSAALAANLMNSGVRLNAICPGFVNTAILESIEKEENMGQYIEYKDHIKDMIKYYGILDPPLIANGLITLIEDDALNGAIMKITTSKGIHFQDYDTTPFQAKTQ
#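 20 nM HPGD preincubated 15 min at room temperature with compound in 50 mM Tris-HCl pH 8, 0.01% Tween 20. Started with 1 mM NAD+ and 30 uM prostaglandin E2; NADH fluorescence (360/450 nm) read 5 times over 30-s intervals, last minus first.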
# Active calls of the source: *; ? = inconclusive; . = no result shown; [ ] = another dose, or the depositor's remark. A selection: hits, their analogues and other compounds. The true share with any hit is near 9.5%. Unless noted, the call rests on the fitted dose curve; in most records, active means well fitted curve in the direction sought with a large enough effect; inconclusive means small, poorly fitted or top-dose-only effect, or another doubt; inactive means no such curve, though single readings can be large; an effect the other way counts as inactive or inconclusive. Unless noted, on the % scale 0 is the no-effect control and ±100 the full control effect; potency means the concentration at half of the fitted maximal effect.
SMILES,NPSR antagonist,Tau fluor counter,Tau ThT inhib,Tau fibril FP,ALDH1A1 block,HPGD inh
CCN(CC)c1ccc(/C=N/N2CCN(c3ccccn3)CC2)cc1,-13%,?,1.3µM*,0%,22µM*,.
CCCCn1c(O)c(/C=C2\C=NN=C2c2ccccc2)sc1=S,-49%,?,-11%,11µM*,9%,-5%
CCN(c1ccccc1)S(=O)(=O)c1ccc(Cl)c(NC(=O)CSc2nnc(C)s2)c1,-44%,-26%,-6%,4%,-11%,.
Cc1cc(C)c[n+](-c2[nH]c(=O)sc2/C=N/NC([S-])=Nc2ccccc2)c1,-6%,-10%,?,-7%,?,28µM*
O=C(Nc1ccc(N2CCCC2)c(Cl)c1)c1cccnc1,-14%[46.1 µM],11%,10%,9%,8.9µM*,-26%
O=c1cc(CO)oc(C(Nc2ccccn2)c2cccc(F)c2)c1O (stereo unspecified),-3%[46.1 µM],2%,?,-8%,32µM*,-14%
O=C(c1ccc2c(c1)OCCCO2)N1CCCCC1,-14%,-15%,-18%,-2%,.,.
Fc1cccc(Nc2ncnc3c2cnn3-c2ccccc2)c1,-45%,?,?,25µM*,.,.
O=C(CSc1ccc(Cl)cc1)c1ccco1,-14%[46.1 µM],-1%,9%,3%,13µM*,25µM*
COCCNC(=O)c1cc(Br)ccc1Cl,-2%[46.1 µM],6%,2%,1%,3%,22µM*
Cc1cccc(NC(=O)c2ccccc2Br)n1,-7%[46.1 µM],-8%,-12%,-5%,?,25µM*
O=C(c1ccc(N2CCCCC2)c([N+](=O)[O-])c1)N1CCOCC1,0%[46.1 µM],-1%,-8%,-6%,1%,-15%
O=C1C2C3CCC(C3)C2C(=O)N1Cc1ccco1 (stereo unspecified),9%,6%,3%,-2%,12µM*,-1%
CCOc1cccc(=O)c2c(C)n(Cc3ccco3)c(C)c12,-33%[46.1 µM],-12%,-6%,3%,2.2µM*,?
c1coc(CN=C2NC(=NCc3ccco3)c3ccccc32)c1,?,-17%,?,3%,25µM*,-25%
CCOc1ccc2cc(-c3nnc(Nc4ccc(C)cc4)s3)c(=O)oc2c1,.,-9%,?,3%,.,.
CC(C)NS(=O)(=O)c1ccc(OCC(=O)N2CCN(c3cccc(Cl)c3)CC2)cc1,.,-2%,-6%,12%,.,.
COc1ccc(CNC(=O)CSc2nnnn2-c2ccccc2)cc1,-11%[46.1 µM],2%,6%,-1%,11µM*,-10%
CCOC(=O)C1(Cc2ccc(OC)cc2)CCN(C(=O)Cn2cnnn2)CC1,2%,-7%,-6%,-4%,-1%,.
COc1ccc(-c2c(C)nn3c(-c4ccccc4)cc(-c4ccccc4)nc23)cc1OC,.,?,-20%,16%,.,.
CC(OC(=O)c1ccc(Cl)c(S(=O)(=O)N2CCc3ccccc32)c1)C(=O)Nc1ncc(Cl)cc1Cl (stereo unspecified),-21%,-23%,-10%,-2%,25µM*,-15%
CCn1c(SCC(=O)NCCc2ccccc2)nnc1-c1cccs1,7%[46.1 µM],-1%,-4%,6%,-5%,28µM*
Nc1c(C(=O)O)cnc2c(-c3ccc(Cl)cc3)cnn12,-16%,-10%,?,-5%,?,.
O=C(CC(=O)c1ccccc1O)c1cccc(F)c1,-23%[46.1 µM],?,-23%,4%,-12%,20µM*
Cc1ccc(NC(=O)c2ccc(NCCN)c([N+](=O)[O-])c2)cc1Cl,-17%,?,13µM*,5%,?,-14%
SMILES,NPSR antagonist,Tau fluor counter,Tau ThT inhib,Tau fibril FP,ALDH1A1 block,HPGD inh
COc1ccc(NC(=O)CSc2nnnn2C2CCCC2)cc1,-6%,-21%,-10%,-4%,2.5µM*,.
COc1cc(NS(=O)(=O)c2ccc(NC(=S)NC(=O)c3sc4cc(F)ccc4c3Cl)cc2)nc(OC)n1,-30%,-13%,?,6%,8.9µM*,16µM*
COc1ccccc1NC(=O)CN1CCN(CC(=O)Nc2ccc(F)c(F)c2)CC1,.,-9%,2%,-17%,.,.
O=C(CSc1cc(Cl)ccc1Cl)NCC1CCCO1 (stereo unspecified),-6%[46.1 µM],-6%,-4%,-1%,5%,6.3µM*
COc1ccccc1N1C(=O)CC(Nc2ccc(N3CCOCC3)cc2)C1=O (stereo unspecified),?,-20%,28µM*,-7%,?,-8%
CCOc1cc(C2NC(=O)NC(O)(C(F)(F)F)C2C(=O)c2ccc(OC)cc2)ccc1O (stereo unspecified),-18%[46.1 µM],-11%,-5%,-4%,5.6µM*,-12%
COCCNC(=O)Cn1c(=O)c2cccn2c2ccc(F)cc21,.,-17%,-8%,-6%,.,.
[O-][n+]1c(CN2CCCCC2)nc2cccc3c2c1-c1ccccc1-3,.,.,.,.,1µM*,?
CCOc1cccc(/C=C/c2cc(C(=O)O)c3ccccc3n2)c1OC,-27%,-1%,-8%,4%,.,.
O=c1c(N2CCCCC2)csc2ccc(F)cc12,.,-5%,?,-3%,.,.
Cc1cc(N2CCCC2)ccc1/C=C1/C(=O)N(C)C(=S)N1C,-27%,-11%,?,?,?,.
CN(CCc1ccc(Cl)c(Cl)c1)CCN1CCCC1,.,-5%,-1%,-1%,10%,-8%
COC(=O)c1ccc(C2C=C(c3ccc(Cl)cc3)Nc3nc4ccccc4n32)cc1 (stereo unspecified),.,-8%,?,2%,.,.
CCCCCCn1c(O)c(/C=C2\C=NN=C2c2ccccc2)sc1=S,?,0%,4%,8%,7%,-25%
Cc1cc(NC(=O)c2ccc([N+](=O)[O-])o2)ccc1NC(=O)c1ccco1,-26%,-20%,14µM*,4%,25µM*,.
Nc1ccc2nc3c(=O)n(CCc4ccccc4)c(=O)[nH]c3nc2c1,-39%,?,.,?,.,.
COc1ccc2c(Cl)c(C(N)=O)sc2c1,?,0%,-11%,-5%,-1%,-13%
CCOc1ccc(S(=O)(=O)N/N=C(\C)c2ccc(OC)cc2OC)cc1,13%,-4%,0%,-5%,22µM*,.
O=S1(=O)c2ccccc2N=NN1Cc1ccc(Cl)cc1,-8%[46.1 µM],-24%,?,-5%,2.4µM*,28µM*
